Among all 2,400 compounds or so, about 1,400 (58%) were called active. So high a share suggests a set chosen from earlier hits. The list shows a part of the results. Unmarked numbers belong to inactive results.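 Rule for the calls: active = inhibition of 30% or more at any tested dose; inconclusive = primary hits over the limit that were never retested; inactive = the rest.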

The test can be described thus: ADP Hunter readout inhibition without MgcRacGAP – biochemical, coupled enzyme counter-screen, artefact control for MgcRacGAP inhibitor project, dose response (AID 624351).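 For inhibition: 0% = median positive control wells and 100% = median negative control wells.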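 Note: signal is the ADP detection kit reading of free GDP without any GAP enzyme.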 Particulars: fluorescence, no MgcRacGAP; series mostly up to 80 µM; inhibition: at the top concentration.
In the case of `COc1cc(/C=N\NC(=O)CNC(=O)C2COc3ccccc3O2)ccc1O` (configuration not stated), the IC50 is 35.8 µM (active).

Regarding `C#CCOCCOCCOCCNc1nc(N2CCN(C(=O)C([C@@H](C)O)n3cc([C@@H](N)CCCCN)nn3)CC2)nc(N2CCN(C(=O)[C@H](CCCCN)n3cc(CN)nn3)CC2)n1` (some centres not stated), the “inhibition” value was 5.73%.

Regarding `Oc1ccc(-c2csc(Nc3ncccn3)n2)cc1`, the IC50 is 21.3 µM (active).

Turning to `Cc1[nH]c2ccccc2c1N=Nc1c(C)n(C)n(-c2ccccc2)c1=O`, the IC50 is 40.2 µM (active).

For the compound `CCN1CCN(CC(=O)Nc2nc3ccc(OC)cc3s2)CC1`, the “inhibition” value was 24.5%.

Consider `CCOC(=O)c1[nH]c2ccccc2c1NC(=S)Nc1cc(C)ccc1C`, for which the IC50 was 39.4 µM (active).

For the compound `COc1nc(Nc2ccc(O)cc2)nc(OC(C(F)(F)F)C(F)(F)F)n1`, the IC50 was 39 µM (active).

As for `C#CCOc1ccccc1CNC1CCN(Cc2ccccc2)CC1`, the “inhibition” value is 24.9%.

As for `COc1ccc(CN2CCN(C(=O)CC(C)C)CC2)cc1OC`, the “inhibition” value was 15.3%.

Take `O=C(N/N=C/c1ccc(O)cc1)c1csc2ccccc12`: the IC50 is 43.1 µM (active).

For the compound `NC(=NCCCCCCN=C(N)/N=C(\N)Nc1ccc(Cl)cc1)/N=C(\N)Nc1ccc(Cl)cc1`, the “inhibition” value is 7.86%.

Regarding `Cc1ccc(S(=O)(=O)Oc2ccc(/C=C3\C(=N)N4N=C(S(C)(=O)=O)SC4=NC3=O)cc2)cc1`, the “inhibition” value was 0.72%.

Regarding `O=C(c1ccccc1F)N1CCN(Cc2ccc3c(c2)OCO3)CC1`, the IC50 entry was “inactive”.

Take `N#CCCN1CCN(CCC#N)c2ccccc21`: the IC50 is 20 µM (active).

On to `CCN(Cc1ccccc1)C1CCN(Cc2ccc(SC)cc2)CC1`, for which the “inhibition” value is 17.8%.

`Oc1ccc(-c2csc(Nc3cccnc3)n2)cc1`: the IC50 is 15.8 µM (active).

As to `O=C1NC(=S)NC1=Cc1ccc(O)cc1`, the half-inhibitory concentration (IC50) was 10.2 µM (active).

As for `Cc1ccc(-n2sc3ccccc3c2=O)cc1`, the “inhibition” value was 10.3%.

`CCOC(=O)c1oc2cc(O)cc(C)c2c1C`: the IC50 is 54.1 µM (active).

With `N=C1/C(=C\c2ccc(Br)o2)C(=O)N=C2SC(CC(=O)N3CCOCC3)=NN12`, the “inhibition” value was 2.42%.

For the compound `COc1ccc(NCCC(O)c2ccc(Cl)cc2)cc1` (configuration not stated), the 50% inhibitory concentration (IC50) was 28 µM (active).

Take `COc1ccc(N=C2NC(=O)/C(=C/c3ccc(O)c(OC)c3)S2)cc1`: the IC50 was 24.1 µM (active).

As for `NC(N)=N/N=C/c1ccc(Cl)cc1Cl`, the “inhibition” value is 14.4%.

For `Oc1ccc(/C=N/Nc2ccc(C(F)(F)F)cn2)c(O)c1`, the half-maximal inhibitory concentration (IC50) was 34.8 µM (active).

As for `O=C(CCN1CCCCCC1)Nc1ccc2c(c1)OCCO2`, the “inhibition” value was 15.1%.

Take `COc1ccccc1CNC(=O)C[C@@H]1C[C@H]2c3cc(N(C)C)ccc3O[C@H]2[C@H](CO)O1`: the “inhibition” value was 24.9%.

Turning to `O=C(CNS(=O)(=O)c1ccccc1)N/N=C/c1ccc(O)cc1`, the half-maximal inhibitory concentration (IC50) was 61.6 µM (active).

As for `O=C(Nc1ccccc1)C1=C(c2ccccc2)S(=O)(=O)CCS1(=O)=O`, the “inhibition” value was 3.93%.

`Clc1cc(Br)ccc1OCCOCCN1CCCC1`: the “inhibition” value is 11.4%.

Regarding `Cc1cc(Cl)cc2sc(=S)[nH]c12`, the half-maximal inhibitory concentration (IC50) was 81.5 µM (active).

For `O=C1c2cccc(NCCCNCCO)c2C(=O)c2cccc(NCCCNCCO)c21`, the “inhibition” value is 25.1%.

Regarding `COc1cc(/C=C2\SC(N)=NC2=O)ccc1O`, the half-maximal inhibitory concentration (IC50) is 16.4 µM (active).

Consider `C/C(=N/Nc1ccc(C(=O)O)cc1)c1ccc2c(c1)Nc1ccccc1S2`, for which the 50% inhibitory concentration (IC50) is 51.3 µM (active).

In the case of `COc1ccc(-c2cn[nH]c2-c2ccc(O)cc2O)cc1`, the half-inhibitory concentration (IC50) was 47.9 µM (active).

Turning to `CC(C)Oc1ccc(OCCn2c(=S)[nH]c3c(N)ncnc32)cc1`, the 50% inhibitory concentration (IC50) is 76.4 µM (active).

For `O=[N+]([O-])c1ccccc1Nc1ccc(O)cc1`, the IC50 was 16.3 µM (active).

In the case of `N=C1/C(=C/c2ccc(Br)o2)C(=O)N=C2SC(CC(=O)N3CCCC3)=NN12`, the “inhibition” value was 0.87%.

For the compound `CC1=NN(c2ccc(C(=O)O)cc2)C(=O)/C1=C\c1ccc(OC(=O)c2cccs2)cc1`, the “inhibition” value was 1.5%.

For `Oc1ccc(Nc2ncnc3c2oc2ccccc23)cc1`, the IC50 was 20 µM (active).

On to `CCN(CC)S(=O)(=O)c1ccc(C)c(NC(=O)CN2CCN(Cc3ccccc3)CC2)c1`, for which the “inhibition” value was 23.3%.

With `O=c1c(O)c(-c2ccc(O)cc2)oc2cc(O)cc(O)c12`, the IC50 was 34.5 µM (active).

In the case of `CC(C)COc1ccc(N)cc1OCC(C)C`, the 50% inhibitory concentration (IC50) is 46.2 µM (active).

On to `COc1ccc(C2NC(c3ccc(OC)cc3OC)C(C)C(=O)C2C)c(OC)c1` (configuration not stated), for which the “inhibition” value is 19.7%.

As to `COc1ccc(CN2CCN(CCSc3ccc(C)cc3)CC2)c(OC)c1OC`, the “inhibition” value was 26.8%.

For the compound `COc1ccc(CN2CCN(c3ccccn3)CC2)c(OC)c1C`, the “inhibition” value is 5.26%.

Consider `O=c1oc(-c2ccc(O)c(O)c2)cc2cc(O)cc(O)c12`, for which the IC50 was 23 µM (active).

Consider `COc1cccc(C(=O)N2CCN(C3CCCCC3)CC2)c1`, for which the “inhibition” value is 11.9%.

Take `C/C(CC(=O)Nc1ccc(N(C)C)cc1)=N\NC(=O)c1ccc(F)cc1`: the 50% inhibitory concentration (IC50) was 46.5 µM (active).

For `Oc1ccc(NCc2ccccc2OCc2ccccc2F)cc1`, the “inhibition” value is -18.7%.

Regarding `CCN(Cc1ccccc1)C(c1ccc(C)cc1)c1nnnn1C(C)(C)CC` (configuration not stated), the “inhibition” value was 1.68%.

Consider `CCOC(=O)c1[nH]c2ccccc2c1NC(=S)Nc1ccccc1C`, for which the IC50 was 45.3 µM (active).

Turning to `Cc1ccc(O)c(C=Nc2ccc3[nH]ncc3c2)c1`, the IC50 was 34.5 µM (active).

These data come from PubChem BioAssay AID624351 (Southern Research Specialized Biocontainment Screening …, 2012).
